The structures appear in SMILES notation.

The values below come from ChEMBL document CHEMBL3988442, “University of Dundee, Small-Polar-MMV Screening Library” (2021).

The target in the experiment is AMP-activated protein kinase, AMPK (Homo sapiens) (UniProt P54646+O43741+P54619+Q9UGJ0+Q9Y478+Q13131+Q9UGI9). As to the kind of experiment: AMP-dependent Kinase enzyme assay. An in vitro enzyme assay that detects ADP turnover that is directly proportional to AMPK activity. This uses naive AMPK that is activated during the assay with MK-8722. In kind it is functional. Further details: scale not given: direction of the effect not stated beside the values. The conditions noted are these: 30 µM.
For the compound `O=C1CCC2(CCOC2)CN1Cc1nncn1CCc1ccccc1` (stereo not given), the Percent Effect was 14.2%.

For the compound `CNC(=O)c1ccc(C2CN(c3cc(C)nc(N)n3)CCO2)nc1` (stereo not given), the Percent Effect is -3.96%.

On to `O=C(Cc1ccc2c(c1)CCC2)NC1CCN(Cc2ccccc2)CC1`, for which the Percent Effect is -0.352%.

For `COc1ccc(N2CCN(C(=O)CCCc3cn[nH]c3)CC2=O)cc1`, the Percent Effect is -3.84%.

`OCC1(CCOc2ccccc2)CCN(c2ccc(Cl)cn2)CC1`: the Percent Effect was -2.64%.

For `CCn1c(C2CCN(C(=O)c3ccc4sc(C)nc4c3)CC2)n[nH]c1=O`, the Percent Effect is -0.0637%.

Turning to `CCc1nnc(CN2CCc3ccc(S(N)(=O)=O)cc32)o1`, the Percent Effect turned out to be 5.08%.

Turning to `O=C(NCCc1cc(N2CCOCC2)nc(N2CCCC2)n1)C1CC1`, the Percent Effect stood at 13.9%.

In the case of `Cc1n[nH]c(C)c1CCNC(=O)Nc1ccc(S(C)(=O)=O)cc1`, the Percent Effect turned out to be 4.13%.

In the case of `CN1CC(c2n[nH]c(=O)n2-c2cccc(Cl)c2)CC1=O` (stereo not given), the Percent Effect was -12.1%.

For `Cc1ccccc1CN1CCCC1c1cccc(Nc2nccs2)n1` (stereo not given), the Percent Effect is 16.4%.

For the compound `COc1ccccc1C(NC(=O)CN(C)C(C)C)c1noc(C)n1` (stereo not given), the Percent Effect was -4.19%.

Regarding `CC(C)(C)c1n[nH]cc1CNC1CCC(OCC(F)(F)F)CC1` (stereo not given), the Percent Effect worked out at 3.73%.

Turning to `CCc1ccsc1C(=O)NC(C#N)CC(C)C` (stereo not given), the Percent Effect was -7.05%.

As for `Cc1noc(C)c1CCc1nc(C2CCOC2)no1` (stereo not given), the Percent Effect was -7.75%.

As to `CC(=O)NCCc1cc2nc(-c3ccncc3)ccn2n1`, the Percent Effect was 17.4%.

Take `Cc1cc(C[S+]([O-])Cc2ccccc2F)no1` (stereo not given): the Percent Effect was 13.9%.

For the compound `CN(CCCOc1ccccc1Cl)C(=O)CN1C(=O)CCNC1=O`, the Percent Effect amounted to 7.42%.

`Cc1c(CN2CCc3[nH]cnc3C2C(=O)O)[nH]c2ccc(F)cc12` (stereo not given): the Percent Effect was determined as 3.73%.

`O=C(Nc1cccc(N2CCCC2)c1)N[C@H](CCO)c1ccccc1`: the Percent Effect was -57.9%.
